Data as given in PubChem BioAssay (Tox21).
Results filed as inconclusive are left out. Entries that show only a call come without a potency. Active and inactive are the calls of the source. The call rests on the fitted dose curve; in most records, active means well fitted activation curve with a large enough effect in the repeat runs; inconclusive means weak or mixed curves; inactive means no such curve, though single readings can be large or run the other way.

experiment: qHTS assay for small molecules that induce genotoxicity in human embryonic kidney cells expressing luciferase-tagged ATAD5 (AID 651632); conditions: HEK293T ATAD5-luciferase induction, 16 h; series mostly up to 83.3 µM; further: nearly all actives have a fitted effect of over 15% in size
Description: U.S. Tox21 Program National Center for Advancing Translational Sciences [NCATS] NIH Chemical Genomics Center [NCGC] U.S. Environmental Protection Agency [EPA] National Institutes of Environmental Health Sciences [NIEHS] National Toxicology Program [NTP] U.S. Food and Drug Administration [FDA] Tox21 Assay Overview: As cancer cells divide rapidly and during every cell division they need to duplicate their genome by DNA replication. The failure to do so results in the cancer cell death. Based on this concept, many chemotherapeutic agents were developed but have limitations such as low efficacy and severe side effects etc. A new cell based assay was developed to find the compounds that effectively block DNA replication either by directly damaging DNA or by inhibiting other cellular mechanisms. Enhanced Level of Genome Instability Gene 1 (ELG1; human ATAD5) protein levels increase in response to various types of DNA damage. Using a luciferase reporter-gene tagged with ATAD5, a cell-based assay [developed by Kyungjae Myung, NHGRI, NIH] was used to measure the induction of ATAD5 in human embryonic kidney cells (HEK293T). So, increase in luciferase activity can be used to identify the compounds that cause genetic stress.
Tox21 Assay Protocol Summary: For genotoxicity screening, 2,000 cells in 5 uL/well were dispensed into white, solid-bottom 1536-well plates using a Multidrop Combi (Thermo Scientific) dispenser. Following transfer of 23 nL compound or DMSO vehicle by a pin tool, the plates were incubated 16 hr at 37C and 5% CO2. 5 ul Amplite (AAT Bioquest, Inc.) was then added to each plate and following 30 min incubation at room temperature, luciferase activity was quantified on a ViewLux CCD-based plate reader.

| Structure (SMILES) | Potency |
| --- | --- |
| CCCCCCCCCCCCCCCCCC(=O)OCCO | inactive |
| CCN(CC)CCCC(C)Nc1cc(/C=C/c2ccccc2Cl)nc2cc(Cl)ccc12 (stereo not given) | inactive |
| CCCCCCCCCCCCCCCCCCCCCC(=O)Nc1ccn([C@@H]2O[C@H](CO)[C@@H](O)[C@@H]2O)c(=O)n1 | inactive |
| CCCCCC(O)/C=C/C=O (stereo not given) | inactive |
| C=C1CC[C@@H]2[C@](C)(CO)[C@H](O)CC[C@@]2(C)[C@@H]1C/C=C1/C(=O)OC[C@H]1O | inactive |
| C#C[C@]1(O)CC[C@H]2[C@@H]3CCC4=CCCC[C@@H]4[C@H]3C(=C)C[C@@]21CC | inactive |
| Cn1c(=O)c2c(ncn2CCOC(=O)C(C)(C)Oc2ccc(Cl)cc2)n(C)c1=O | inactive |
| CC(C)(C)C(=O)OCOC(=O)[C@@H]1N2C(=O)[C@@H](N=CN3CCCCCC3)[C@H]2SC1(C)C | inactive |
| O=P(O)(O)C(O)(Cc1cnc2ccccn12)P(=O)(O)O | inactive |
| CCCCCCCCCCCCCCCCCC[N+](C)(C)CCC[Si](OC)(OC)OC | inactive |
| O=C1C(=O)c2ncccc2-c2cccnc21 | inactive |
| CN1CCN2c3ncccc3Cc3ccccc3C2C1 (stereo not given) | inactive |
| O=[N+]([O-])c1c(Cl)cccc1-c1c[nH]cc1Cl | inactive |
| CC[C@H](CC[C@@H](C)[C@H]1CC[C@H]2[C@@H]3CC=C4C[C@@H](O)CC[C@]4(C)[C@H]3CC[C@]12C)C(C)C | inactive |
| CC[C@@]1(O)C(=O)OCc2c1cc1n(c2=O)Cc2cc3c([N+](=O)[O-])cccc3nc2-1 | inactive |
| COC(=O)[C@H]1[C@H]2C[C@@H]3c4[nH]c5cc(OC)ccc5c4CCN3C[C@H]2C[C@@H](OC(=O)/C=C/c2cc(OC)c(OC)c(OC)c2)[C@@H]1OC | inactive |
| Nc1ccn(C[C@@H](CO)OCP(=O)(O)O)c(=O)n1 | inactive |
| CN(C)CCOc1ccccc1Cc1ccccc1 (tested in a mixture with another compound) | inactive |
| CCCCCCCCCCCCCCCC(=O)O[C@@H]1[C@@H](O)[C@@H](O)[C@@H]([C@H](NC(=O)[C@@H]2C[C@@H](CCC)CN2C)[C@H](C)Cl)O[C@@H]1SC | inactive |
| CCC[C@@]1(CCc2ccccc2)CC(O)=C([C@H](CC)c2cccc(NS(=O)(=O)c3ccc(C(F)(F)F)cn3)c2)C(=O)O1 | inactive |

| Structure (SMILES) | Potency |
| --- | --- |
| CCN(CC)CCOC(=O)c1ccc(N)cc1Cl | inactive |
| CCOC(=O)[C@H](CS)NCCN[C@@H](CS)C(=O)OCC | inactive |
| CCCCCCOc1ccc(C(=N)N(CCCC)CCCC)c2ccccc12 | inactive |
| CC(C)C(=O)OCC(=O)[C@@]12O[C@H](C3CCCCC3)O[C@@H]1C[C@H]1[C@@H]3CCC4=CC(=O)C=C[C@]4(C)[C@H]3[C@@H](O)C[C@@]12C | inactive |
| COCC(=O)Nc1cc(Sc2ccccc2)ccc1N=C(NC(=O)OC)NC(=O)OC | inactive |
| CO[C@H]1O[C@@H]2O[C@@]3(C)CC[C@H]4[C@H](C)CC[C@@H]([C@H]1C)[C@@]24OO3 | inactive |
| C=CCSSSCC=C | inactive |
| CCCCCCCCCCCCCCCC(=O)OC[C@@H](NC(=O)C(Cl)Cl)[C@H](O)c1ccc([N+](=O)[O-])cc1 | inactive |
| C=C1C(=C/C=C2\CCC[C@]3(C)[C@@H]([C@H](C)CCCC(C)(C)O)CC[C@@H]23)C[C@@H](O)C[C@@H]1O | inactive |
| CC1=C[C@H](O)CC(C)(C)[C@H]1/C=C/C(C)=C/C=C/C(C)=C/C=C/C=C(C)/C=C/C=C(C)/C=C/C1=C(C)C[C@@H](O)CC1(C)C | inactive |
| N=C(N)c1ccc(OCCCOc2ccc(C(=N)N)cc2Br)c(Br)c1 | inactive |
| O=P(O)(O)OC[C@H]1O[C@](O)(COP(=O)(O)O)[C@@H](O)[C@@H]1O | inactive |
| COc1ccc2c(c1)OC(C)(C)C(c1ccccc1)C2c1ccc(OCCN2CCCC2)cc1 (stereo not given) | inactive |
| CCN(CC)CCOCCOC(=O)C(CC)(CC)c1ccccc1 | inactive |
| Cc1cc(C)c(NC(=O)C[C@H](CC(=O)O)c2cccc3ccccc23)c(C(=O)N2CCC3(CCCC3)CC2)c1 | inactive |
| CC[C@H](C)[C@@H]1NC(=O)[C@H](Cc2ccc(O)cc2)NC(=O)[C@@H](N)CSSC[C@@H](C(=O)N2CCC[C@H]2C(=O)N[C@@H](CC(C)C)C(=O)NCC(N)=O)NC(=O)[C@H](CC(N)=O)NC(=O)[C@H](CCC(N)=O)NC1=O | inactive |
| CC1=C(/C=C/C(C)=C/C=C/C(C)=C/C=C/C=C(C)/C=C/C=C(C)/C=C/C2=C(C)C(=O)CCC2(C)C)C(C)(C)CCC1=O | inactive |
| Cc1ncc(COP(=O)(O)O)c(CN)c1O | inactive |
| CCCCCCCCCCCCCCCCCC(=O)OCC(C)O (stereo not given) | inactive |
| COc1cc2c(cc1OC)[C@@H](c1ccccc1)CN(C)CC2 | inactive |
